Experimental data: PubChem BioAssay (NCI)
This is part of a sample that, as a whole, favours compounds with a hit. Of some 83,000 tested, about 20% had one in any assay.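 Interpretation: 100, growth as untreated; towards 0, rising growth inhibition; 0, no net growth; 0 to -100, cell death. Compounds scoring below 10 were considered active.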 Unmarked numbers belong to inactive results. The source made the active and inactive calls.

What follows are compounds tested on HL-60(TB) leukemia (assay: NCI-60 one-dose screen, 48 h (100 = growth as untreated, 0 = no growth, -100 = all killed)). Conditions: 10 µM unless noted.
`COc1ccc(-c2nc3c(ncc4ccc(=O)[nH]c43)s2)cc1` gave a growth of 80.1%. Work on `COc1cccc(/C=C2\SC(=Nc3ccc(NC(C)=O)cc3)NC2=O)c1OC` yielded a growth of 101%. Work on `Cc1c(CC(=S)N2CCOCC2)nnn1-c1cccc(C(F)(F)F)c1` yielded a growth of 100%. With `NC1=C(Cl)C(=O)c2ccc(S(N)(=O)=O)cc2C1=O` the growth was 3.12% (active). In the case of `CC(=O)c1cc(Br)ccc1O`, the growth was 101%. `COc1ccc2c(c1)C(c1cc(OC)c3c(c1)OCO3)C1=C(COC1=O)N2` (stereo not given) was tested, and the growth was 4.04% (active). `CCCCCCCCCC(=O)Oc1ccc(/C(=C(/C)Cc2cccc(OC)c2)c2ccc(OCCN(C)C)cc2)cc1` showed a growth of 112%. Work on `CS(=O)(=O)N(c1cc(-c2ccc3ncnc(Nc4ccc(F)c(Cl)c4)c3c2)cnc1Cl)S(C)(=O)=O` yielded a growth of 20.4%. For `COC(=O)c1cc2c(=O)[nH]cc3c2c(n1)CCC3`, the growth was 74.6%. `COc1cc(-c2nn(C(=O)NS(=O)(=O)c3ccccc3)cc2-c2ccncc2)ccc1Cl` showed a growth of 98.1%. In the case of `CN1CCN(CC(=O)Nc2nc(-c3cccc(NS(=O)(=O)c4cccc5c(N(C)C)cccc45)c3)cs2)CC1`, the growth was 23.3%. `Nc1ccc(N=Nc2ccccc2)c2cc(S(=O)(=O)O)ccc12` gave a growth of 103%. Work on `COc1ccc2c(c1)sc1nc(-c3ccccc3)c(-c3cccnc3)n12` yielded a growth of 105%. `O=[N+]([O-])c1ccc(-n2[nH]nnc2=S)cc1` was tested, and the growth was 105%. Work on `O=C(/C=C/c1ccccc1)c1ccccc1O` yielded a growth of 24.1%.
